Measured values: ChEMBL document CHEMBL3988442, “University of Dundee, Small-Polar-MMV Screening Library” (2021)
For some assays here: Potency and affinity values are given separately.

Experiments:
Design in all cases: scale not given: direction of the effect not stated beside the values
[1] = biological target: Protein translocase subunit SecA (Escherichia coli (strain K12)) (UniProt P10408); assay: Assay to Identify E. coli SecA ATPase Inhibitors; format: functional; conditions: 30 µM
[2] = biological target: T1, Ubiquitin-activating enzyme e1, putative (Leishmania donovani (strain BPK282A1)) (UniProt E9BSI1); assay: Leishmania donovani Ubiquitin Activating Enzyme (LdE1); format: functional; conditions: 30 µM
T1 sequence (whole entry): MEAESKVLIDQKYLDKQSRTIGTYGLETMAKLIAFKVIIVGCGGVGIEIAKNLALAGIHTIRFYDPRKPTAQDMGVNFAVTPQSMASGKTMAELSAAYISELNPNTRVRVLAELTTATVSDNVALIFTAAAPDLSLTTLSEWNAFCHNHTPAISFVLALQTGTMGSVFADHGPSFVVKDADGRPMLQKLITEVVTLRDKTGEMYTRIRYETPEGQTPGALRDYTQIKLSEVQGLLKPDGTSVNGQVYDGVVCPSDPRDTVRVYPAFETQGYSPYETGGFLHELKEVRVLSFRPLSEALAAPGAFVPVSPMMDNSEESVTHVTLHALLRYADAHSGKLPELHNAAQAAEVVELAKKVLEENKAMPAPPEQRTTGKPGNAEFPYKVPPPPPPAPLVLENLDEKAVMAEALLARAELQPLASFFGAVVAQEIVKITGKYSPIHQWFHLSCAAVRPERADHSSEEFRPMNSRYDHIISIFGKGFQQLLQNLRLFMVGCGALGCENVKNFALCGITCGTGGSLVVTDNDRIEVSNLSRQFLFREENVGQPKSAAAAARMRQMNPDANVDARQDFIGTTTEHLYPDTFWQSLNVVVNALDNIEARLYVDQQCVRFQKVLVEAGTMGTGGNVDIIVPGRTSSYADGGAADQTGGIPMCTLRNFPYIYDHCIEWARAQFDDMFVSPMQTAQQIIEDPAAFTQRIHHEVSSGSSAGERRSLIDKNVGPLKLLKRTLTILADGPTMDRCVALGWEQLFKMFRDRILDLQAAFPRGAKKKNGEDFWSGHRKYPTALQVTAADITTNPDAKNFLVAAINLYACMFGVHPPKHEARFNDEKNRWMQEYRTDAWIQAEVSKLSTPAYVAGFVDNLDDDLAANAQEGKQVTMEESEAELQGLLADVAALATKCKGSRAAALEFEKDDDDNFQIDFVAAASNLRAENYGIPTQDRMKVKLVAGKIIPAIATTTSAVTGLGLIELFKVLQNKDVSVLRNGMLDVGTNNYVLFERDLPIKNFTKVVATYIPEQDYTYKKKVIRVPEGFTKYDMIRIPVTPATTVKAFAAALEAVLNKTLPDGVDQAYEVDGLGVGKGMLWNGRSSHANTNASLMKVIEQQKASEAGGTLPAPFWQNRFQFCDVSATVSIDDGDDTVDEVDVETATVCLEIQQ

[3] = biological target: AMP-activated protein kinase, AMPK (Homo sapiens) (UniProt P54646+O43741+P54619+Q9UGJ0+Q9Y478+Q13131+Q9UGI9); assay: AMP-dependent Kinase enzyme assay. An in vitro enzyme assay that detects ADP turnover that is directly proportional to AMPK activity. This uses naive AMPK that is activated during the assay with MK-8722; format: functional; conditions: 30 µM
[4] = biological target: Sialic acid-binding Ig-like lectin 9 (Homo sapiens) (UniProt Q9Y336); assay: Hs-Siglec9 ALPHAscreen SOP 20170721; conditions: 10 µM
Trypanosoma cruzi = assay: Trypanosoma cruzi phosphomannomutase and mannose-1-phosphate guanylyltransferase assay; format: functional; conditions: 10 µM
[5] = biological target: T2, Arginase-2, mitochondrial (Homo sapiens) (UniProt P78540); assay: in vitro enzyme assay to detect the production of urea directly proportional to the activity of Arginase II; format: functional; conditions: 33.3 µM; note: in the data most compounds retested in dose-response had high values
T2 sequence (whole entry): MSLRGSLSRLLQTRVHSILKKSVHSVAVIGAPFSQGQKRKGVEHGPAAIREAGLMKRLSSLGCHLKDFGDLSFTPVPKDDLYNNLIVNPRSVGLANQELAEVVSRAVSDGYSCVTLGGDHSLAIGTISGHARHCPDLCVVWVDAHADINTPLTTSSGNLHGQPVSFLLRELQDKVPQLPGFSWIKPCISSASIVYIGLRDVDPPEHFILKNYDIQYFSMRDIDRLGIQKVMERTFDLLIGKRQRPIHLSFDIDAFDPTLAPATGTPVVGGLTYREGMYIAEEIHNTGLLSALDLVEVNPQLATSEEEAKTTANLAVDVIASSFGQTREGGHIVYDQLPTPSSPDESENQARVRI

[6] = biological target: T3, Proteasome subunit beta (Trypanosoma cruzi) (UniProt O96673); assay: Trypanosoma cruzi proteasome chymotrypsin-like activity (TcProtChymo) assay.; note: in the data most compounds retested in dose-response had high values; format: functional; conditions: 9.37 µM
T3 sequence (whole entry): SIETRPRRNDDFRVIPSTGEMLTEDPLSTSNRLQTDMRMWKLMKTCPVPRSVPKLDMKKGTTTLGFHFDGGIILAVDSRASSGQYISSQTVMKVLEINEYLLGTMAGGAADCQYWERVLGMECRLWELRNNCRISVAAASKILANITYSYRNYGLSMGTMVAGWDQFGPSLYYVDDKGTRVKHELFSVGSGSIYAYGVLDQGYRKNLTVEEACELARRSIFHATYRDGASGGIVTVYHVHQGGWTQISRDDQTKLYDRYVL

Homo sapiens = organism: Homo sapiens; assay: To identify inhibition of the IFN signalling (Jak-Stat) pathway via expression of an eGFP reporter gene under the control of an IFN-stimulated response element (ISRE) containing MxA promoter.; format: functional; conditions: 30 µM
[7] = biological target: T4, Tyrosyl-tRNA synthetase, putative (Trypanosoma cruzi (strain CL Brener)) (UniProt Q4DSP6); assay: Trypanosoma cruzi tyrosyl tRNA synthetase (TcYRS) _High Tyrosine SOP; format: functional; conditions: 30 µM; note: in the data most compounds retested in dose-response had high values
T4 sequence (whole entry): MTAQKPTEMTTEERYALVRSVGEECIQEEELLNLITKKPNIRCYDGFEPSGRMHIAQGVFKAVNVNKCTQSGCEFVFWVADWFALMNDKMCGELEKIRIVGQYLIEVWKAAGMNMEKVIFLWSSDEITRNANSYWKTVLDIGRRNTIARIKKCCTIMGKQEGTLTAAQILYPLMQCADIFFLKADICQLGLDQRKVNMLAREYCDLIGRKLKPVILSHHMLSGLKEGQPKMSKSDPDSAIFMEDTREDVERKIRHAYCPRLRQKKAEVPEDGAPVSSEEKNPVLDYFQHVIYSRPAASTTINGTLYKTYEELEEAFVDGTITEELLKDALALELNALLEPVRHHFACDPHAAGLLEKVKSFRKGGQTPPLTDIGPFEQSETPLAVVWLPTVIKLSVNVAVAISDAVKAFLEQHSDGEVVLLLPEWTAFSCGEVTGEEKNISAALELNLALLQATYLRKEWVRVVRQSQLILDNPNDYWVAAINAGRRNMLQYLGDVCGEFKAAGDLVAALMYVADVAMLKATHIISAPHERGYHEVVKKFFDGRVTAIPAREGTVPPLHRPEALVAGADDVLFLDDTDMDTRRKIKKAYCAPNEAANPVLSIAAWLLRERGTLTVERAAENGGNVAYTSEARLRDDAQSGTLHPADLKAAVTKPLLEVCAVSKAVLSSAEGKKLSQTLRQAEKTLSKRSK

[8] = biological target: T4, Tyrosyl-tRNA synthetase, putative (Trypanosoma cruzi (strain CL Brener)); assay: Trypanosoma cruzi tyrosyl tRNA synthetase (TcYRS) SOP; format: functional; conditions: 30 µM
[9] = biological target: Chromo domain-containing protein 1 (Saccharomyces cerevisiae (strain ATCC 204508 / S288c) (Baker's yeast)) (UniProt P32657); assay: ScCHD-1 Enzyme Inhibition Assay; format: functional; conditions: 30 µM; note: in the data most compounds retested in dose-response had high values
Chromo domain-containing protein 1 (Saccharomyces cerevisiae (strain ATCC 204508 / S288c) (Baker's yeast)), sequence (P32657 whole entry, the tested form may be a part): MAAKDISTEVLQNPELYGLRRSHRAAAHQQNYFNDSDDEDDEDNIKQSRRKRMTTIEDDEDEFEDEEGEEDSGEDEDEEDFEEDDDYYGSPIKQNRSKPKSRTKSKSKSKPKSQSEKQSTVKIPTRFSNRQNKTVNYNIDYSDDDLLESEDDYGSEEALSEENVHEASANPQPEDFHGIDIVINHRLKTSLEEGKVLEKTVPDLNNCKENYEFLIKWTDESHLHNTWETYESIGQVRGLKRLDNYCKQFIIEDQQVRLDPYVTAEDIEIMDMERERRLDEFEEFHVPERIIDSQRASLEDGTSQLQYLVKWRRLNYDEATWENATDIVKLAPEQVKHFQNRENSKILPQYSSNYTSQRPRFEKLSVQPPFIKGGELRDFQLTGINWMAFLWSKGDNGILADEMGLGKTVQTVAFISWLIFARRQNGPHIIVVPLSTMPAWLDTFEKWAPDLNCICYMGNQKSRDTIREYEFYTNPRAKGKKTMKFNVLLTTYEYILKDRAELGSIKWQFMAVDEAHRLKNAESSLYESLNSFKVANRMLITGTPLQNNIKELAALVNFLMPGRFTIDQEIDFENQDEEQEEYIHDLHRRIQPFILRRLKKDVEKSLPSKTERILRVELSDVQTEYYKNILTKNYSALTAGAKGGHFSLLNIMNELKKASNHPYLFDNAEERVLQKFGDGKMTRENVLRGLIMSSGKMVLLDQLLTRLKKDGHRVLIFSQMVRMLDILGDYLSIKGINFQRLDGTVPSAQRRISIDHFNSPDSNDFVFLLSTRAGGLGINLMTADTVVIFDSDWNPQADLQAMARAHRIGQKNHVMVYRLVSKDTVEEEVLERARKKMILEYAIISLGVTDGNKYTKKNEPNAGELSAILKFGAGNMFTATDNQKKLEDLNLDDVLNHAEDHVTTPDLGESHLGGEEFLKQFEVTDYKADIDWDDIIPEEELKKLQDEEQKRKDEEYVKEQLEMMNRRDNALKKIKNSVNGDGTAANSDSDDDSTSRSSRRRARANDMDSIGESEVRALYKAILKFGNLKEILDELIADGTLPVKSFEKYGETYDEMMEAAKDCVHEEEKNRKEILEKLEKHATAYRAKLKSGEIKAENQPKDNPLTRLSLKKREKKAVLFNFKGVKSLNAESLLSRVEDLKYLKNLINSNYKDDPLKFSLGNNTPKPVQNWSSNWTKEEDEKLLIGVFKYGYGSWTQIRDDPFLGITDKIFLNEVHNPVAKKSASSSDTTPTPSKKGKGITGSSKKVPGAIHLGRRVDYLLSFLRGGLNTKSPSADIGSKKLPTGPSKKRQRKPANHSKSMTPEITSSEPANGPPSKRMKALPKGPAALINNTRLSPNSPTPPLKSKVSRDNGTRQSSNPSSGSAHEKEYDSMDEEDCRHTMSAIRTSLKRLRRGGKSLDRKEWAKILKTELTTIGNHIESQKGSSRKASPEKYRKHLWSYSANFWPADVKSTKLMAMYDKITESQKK

Sialic acid-binding Ig-like lectin 9 (Homo sapiens), sequence (Q9Y336 whole entry): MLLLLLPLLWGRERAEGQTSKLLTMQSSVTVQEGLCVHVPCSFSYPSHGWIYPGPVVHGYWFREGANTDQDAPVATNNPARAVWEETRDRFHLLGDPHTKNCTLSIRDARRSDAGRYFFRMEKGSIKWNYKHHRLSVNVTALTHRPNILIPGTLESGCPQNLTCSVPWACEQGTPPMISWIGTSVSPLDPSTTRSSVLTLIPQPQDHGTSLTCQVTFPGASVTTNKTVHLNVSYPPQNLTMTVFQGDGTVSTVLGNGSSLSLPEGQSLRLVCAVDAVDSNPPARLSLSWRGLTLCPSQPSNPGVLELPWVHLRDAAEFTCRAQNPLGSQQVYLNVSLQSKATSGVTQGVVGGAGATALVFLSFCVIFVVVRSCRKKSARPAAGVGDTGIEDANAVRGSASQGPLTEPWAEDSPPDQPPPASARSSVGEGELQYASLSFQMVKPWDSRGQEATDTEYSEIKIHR
Protein translocase subunit SecA (Escherichia coli (strain K12)), sequence (P10408 whole entry): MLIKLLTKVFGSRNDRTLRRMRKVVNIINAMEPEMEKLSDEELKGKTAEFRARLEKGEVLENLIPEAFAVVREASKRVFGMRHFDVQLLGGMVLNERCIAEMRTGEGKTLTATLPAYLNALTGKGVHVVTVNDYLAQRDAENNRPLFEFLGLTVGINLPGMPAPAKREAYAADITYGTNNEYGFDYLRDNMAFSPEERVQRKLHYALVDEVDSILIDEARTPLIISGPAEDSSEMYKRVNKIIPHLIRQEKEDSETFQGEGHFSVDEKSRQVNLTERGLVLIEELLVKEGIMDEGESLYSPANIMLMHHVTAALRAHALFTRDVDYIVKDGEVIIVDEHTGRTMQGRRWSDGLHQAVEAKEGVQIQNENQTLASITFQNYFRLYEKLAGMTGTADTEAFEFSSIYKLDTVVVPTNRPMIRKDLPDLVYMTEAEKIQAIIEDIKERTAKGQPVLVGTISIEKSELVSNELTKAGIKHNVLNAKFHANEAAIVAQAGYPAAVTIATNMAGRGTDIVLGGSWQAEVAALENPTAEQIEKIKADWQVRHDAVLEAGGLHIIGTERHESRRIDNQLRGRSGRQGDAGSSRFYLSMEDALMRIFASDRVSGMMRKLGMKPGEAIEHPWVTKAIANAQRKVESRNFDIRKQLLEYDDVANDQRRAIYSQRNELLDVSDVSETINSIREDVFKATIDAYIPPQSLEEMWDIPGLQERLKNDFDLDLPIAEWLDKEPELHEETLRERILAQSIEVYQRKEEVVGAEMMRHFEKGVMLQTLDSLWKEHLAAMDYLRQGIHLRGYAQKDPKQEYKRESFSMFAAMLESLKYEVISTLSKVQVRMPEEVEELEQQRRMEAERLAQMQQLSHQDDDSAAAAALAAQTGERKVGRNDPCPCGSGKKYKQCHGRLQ

Compound	Percent Effect [1] [%]	Percent Effect [2] [%]	Percent Effect [3] [%]	Percent Effect [4] [%]	Percent Effect (Trypanosoma cruzi) [%]	Percent Effect [5] [%]	Percent Effect [6] [%]	Percent Effect (Homo sapiens) [%]	Percent Effect [7] [%]	Percent Effect [8] [%]	Percent Effect [9] [%]
CN(C)C(=O)N1Cc2nnn(C)c2C(COCC2CC2)C1 (stereo unspecified)	1.21	-21.9	-4.36	0.0741	4.96	2	6.76	-7.39	2.08	6.17	-1.7
CN(C)c1ncc(CN2CCOC(C(=O)Nc3ccccc3)C2)cn1 (stereo unspecified)	-0.531	16	2.21	-8.34	2.36	71.6	18.6	23.5	3.19	14.1	-7.74
CN1CCC(Oc2ccc(NC(=O)c3cccc(Cl)c3)cc2)CC1	-5.92	0	6.08	4.72	3.05	19.3	10.2	12.9	-5.38	1.24	-3.75
Cc1ccoc1C(=O)N1CC[C@H]2O[C@@H](C)C[C@H]2C1	-5.4	21.3	-6.43	2.33	5.6	-45.3	9.06	2.95	8.33	22.5	-8.54
CC(C)NC(=O)c1nnn(-c2cccc(C(F)(F)F)c2)c1N	-2.18	-4.17	-2.65	-0.424	6.51	-4.86	4.04	11.5	0	0	-1.24
O=C(NCc1ccco1)C1CCCN1Cc1nc(-c2ccco2)no1 (stereo unspecified)	-0.649	13.5	0.501	-7.57	-4.18	4.99	7.9	10.9	7.92	15.8	-0.371
Cc1ccc(C)c(CNC(=O)NC(C)(C(=O)O)c2ccco2)c1 (stereo unspecified)	-5.53	21.1	-0.592	12.2	8.12	-5.75	5.33	5.04	5.42	16.1	-4.02
COc1cc(CNCc2c(C)nn(C)c2N(C)C)ccc1C	-4.67	-5.41	-13.7	2.96	1.98	-6.41	3.06	-2.21	5.42	1.24	0.104
Cc1cc(CN2CCCC(C)(CO)C2)ccc1F (stereo unspecified)	0.156	5.41	-7.31	1.4	2.05	12.2	0.0858	5.91	-1.07	3.7	-7.89
Cn1cnc2c1C(COCc1cccnc1)N(Cc1ccccn1)CC2 (stereo unspecified)	-3.69	8	-12.6	2.61	7.53	-51.8	5.47	3.9	4.17	-55	-7.17
COc1ccc(NC(=O)CCc2c(C)nc3cc(O)nn3c2C)cn1	-3.54	0	-317	9.4	6.18	0.356	8.62	25.5	7.77	21.9	-8.7
COC(=O)c1sccc1S(=O)(=O)N1CCC(Oc2cccnn2)CC1	-0.0971	-5.48	16.5	-5.94	-3.33	1.36	9.58	9.58	-6.45	0	-3.65
CC(=O)NCCc1cc(N2CCN(C(C)=O)CC2)nc(C2CC2)n1	2.03	-6.76	10.3	-0.0242	-3.75	1.16	9.36	7.59	2.15	-1.3	-3.42
Cc1ccc(N2CCN(C(=O)COc3nccc(C)n3)CC2)nn1	-4.66	21.9	-13.9	17.7	7.44	6.36	11.4	16	7.53	17.5	-9.03
CCc1cccc(N2CCC(NC(=O)c3ccc(=O)[nH]n3)CC2)c1	-0.605	3.8	2.33	1.07	-4.82	4.52	15.8	21	5.21	15.2	-11.3
CCn1ncc2c1CCCC2NCC1=Cc2ccccc2OC1 (stereo unspecified)	-4.51	3.8	4.34	0.918	1.95	-7.1	10.1	13.4	4.17	7.59	-2
